Results taken from PubChem BioAssay (NCI).
This is part of a sample that, as a whole, favours compounds with a hit. Of some 83,000 tested, about 20% had one in any assay.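 Testing used 96-well plates and a 48-hour single-concentration exposure. Example: -40 means 40% of the starting cells died.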 A number with no mark means an inactive call. Activity calls are given as the source filed them. Rule for the calls: active = growth percent below 10; inactive = the rest.

The molecules below were run on MDA-MB-468 breast (assay: NCI-60 one-dose screen, 48 h (100 = growth as untreated, 0 = no growth, -100 = all killed)). Settings: 10 µM unless noted.

Row | SMILES | growth
1 | CCCCCCCCN(CCCCCCCC)CCCCCCCCCN1CCCc2cc(OC)ccc21 | 61.8%
2 | C=CC1CN2CCC1CC2C(O)c1ccnc2ccc(OC)cc12 (stereo not drawn) | 102%
3 | COc1cc2ncnc(Nc3ccc(F)c(Cl)c3)c2cc1NC(=O)/C=C/CN1CCCCC1 | -82.2% (active)
